Reference: PubChem BioAssay (EPA / NIEHS)
Several values for one entry are separate records, joined by “and”; a condition that tells them apart may be missing. Equal values may be shown once. The source holds several records for some structures; these can differ, active in one and inactive in another. Activity calls are given as the source filed them. The calls were made as follows: active = hit-call score of the fitted dose curve at least 0.9, where 1 is the maximum; inactive = score below 0.9.

Columns and labels:
[1] = APR_HepG2_NuclearSize_24hr: Apredica 24-hour HepG2 Assay for Nuclear Size (AID 2282907); settings: high-content imaging, actives raise or lower the signal
How it was run: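 Nuclear size from Hoechst 33342-stained, formaldehyde-fixed HepG2 nuclei imaged by high-content microscopy, after 24 h dosing at ten concentrations from 0.39 to 200 uM in 0.5% DMSO; gain or loss relative to DMSO baseline.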

[2] = APR_HepG2_CellLoss_24hr: Apredica 24-hour HepG2 Assay for Cell Loss (AID 2282908); settings: high-content imaging;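 as to AC50: fit in both directions so a hit may be cell loss or gain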
How it was run: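 Nuclei stained with Hoechst 33342 after formaldehyde fixation (3.7%) were imaged at 20x to count cells. Exposure lasted 24 hr, at ten concentrations from 0.39 to 200 uM in duplicate, with 0.5% v/v DMSO. Fit bidirectional, relative to DMSO.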

[3] = APR_HepG2_MicrotubuleCSK_24hr: Apredica 24-hour HepG2 Assay for Microtubule CSK Stabilty (AID 2282909); settings: HepG2 microtubule cytoskeleton imaging, actives raise or lower the signal
How it was run: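 Fixed HepG2 cells were stained for alpha-tubulin and imaged after 24 hr exposure to ten concentrations spanning 0.39–200 uM in 0.5% DMSO. Signal change was fitted in both directions relative to DMSO; taxol was the positive control.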

[4] = APR_HepG2_MitoticArrest_24hr: Apredica 24-hour HepG2 Assay for Mitotic Arrest (AID 2282910); settings: high-content imaging, actives raise or lower the signal
How it was run: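 HepG2, 24 hr dosing, 0.39–200 uM, 0.5% DMSO final. Formaldehyde-fixed, Triton-permeabilised, anti-phospho-histone H3 plus Hoechst. ArrayScan imaging at 20x; bidirectional fit vs DMSO baseline.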

[5] = APR_HepG2_MitoMembPot_24hr: Apredica 24-hour HepG2 Assay for Mitochondrial Membrane Potential (AID 2282911); settings: imaging, actives raise or lower the signal
How it was run: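 HepG2 human liver cells were exposed 24 hr to compounds at 0.39–200 uM (final DMSO 0.5% v/v) in duplicate. MitoTracker Red CMXRos (250 nM, 30 min) was loaded before formaldehyde fixation; fluorescence was imaged by ArrayScan HCS and fitted bidirectionally versus DMSO.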

[6] = APR_HepG2_p53Act_24hr: Apredica 24-hour HepG2 Assay for p53 Activation (AID 2282913); settings: high-content imaging, actives raise or lower the signal;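 also: p53 protein immunofluorescence averaged per cell in HepG2 with Hoechst nuclei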
How it was run: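 HepG2 cells exposed 24 hr to compounds at 0.39–200 uM (10 concentrations, duplicate), final DMSO 0.5% v/v. After formaldehyde fixation and Triton permeabilization, p53 was immunolabeled (sheep anti-p53, Cy5 secondary) with Hoechst 33342 nuclear counterstain, then imaged by high-content fluorescence microscopy.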

[7] = APR_HepG2_CellCycleArrest_72hr: Apredica 72-hour HepG2 Assay for Cell Cycle Arrest (AID 2282914); settings: high-content imaging, actives raise or lower the signal
How it was run: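 HepG2 cells were exposed to compounds at 0.39–200 uM (0.5% v/v DMSO final, duplicates) for 72 hr, fixed in 3.7% formaldehyde, permeabilized and stained with Hoechst 33342. Nuclear DNA content was quantified by high-content imaging; gain or loss of signal was fitted bidirectionally against DMSO.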

[8] = APR_HepG2_CellLoss_72hr: Apredica 72-hour HepG2 Assay for Cell Loss (AID 2282915); settings: high-content imaging
How it was run: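 HepG2 cells exposed 72 h to compound at 0.39–200 uM (10 concentrations, duplicate) in 0.5% DMSO. Fixed with 3.7% formaldehyde and Hoechst 33342-stained. Imaged at 20x; nuclear count gives cell number, fitted bidirectionally versus DMSO.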

[9] = APR_HepG2_MitoMembPot_72hr: Apredica 72-hour HepG2 Assay for Mitochondrial Membrane Potential (AID 2282917); settings: imaging, actives raise or lower the signal
How it was run: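 HepG2 cells dosed 72 hr with compound at 0.39–200 uM in duplicate, 0.5% v/v DMSO final. Mitochondria stained with 250 nM MitoTracker Red CMXRos for 30 min before formaldehyde fixation, imaged by high-content fluorescence; bidirectional fit versus DMSO.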

[10] = APR_HepG2_MitoticArrest_72hr: Apredica 72-hour HepG2 Assay for Mitotic Arrest (AID 2282918); settings: high-content imaging, actives raise or lower the signal
How it was run: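 HepG2 cells were exposed for 72 hr to compound at 0.39–200 uM (10 concentrations, duplicate) in 0.5% v/v DMSO, fixed in 3.7% formaldehyde, immunostained for phospho-histone H3 with Hoechst 33342 and imaged by high-content fluorescence; bidirectional fits versus DMSO.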

[11] = APR_HepG2_MicrotubuleCSK_72hr: Apredica 72-hour HepG2 Assay for Microtubule CSK Stabilty (AID 2282919); settings: HepG2 microtubule cytoskeleton, high-content imaging, actives raise or lower the signal
How it was run: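 HepG2, 72 hr cmpd exposure, 0.39–200 uM (10 pts, duplicate), 0.5% DMSO. 3.7% formaldehyde fix, 0.5% Triton perm, anti-alpha-tubulin/Cy5 plus Hoechst. HCS fluorescence intensity; bidirectional fit vs DMSO baseline; taxol as positive control.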

[12] = APR_HepG2_P-H2AX_24hr: Apredica 24-hour HepG2 Assay for H2AX Phosphorylation (AID 2282920); settings: high-content imaging, actives raise or lower the signal
How it was run: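 HepG2 human liver cells were exposed for 24 hr to compounds at 0.39–200 uM in duplicate, with 0.5% v/v DMSO final. Fixed cells were immunostained for phospho-histone H2A.x plus Hoechst 33342, imaged by HCS fluorescence, and fitted bidirectionally against DMSO.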

[13] = APR_HepG2_StressKinase_72hr: Apredica 72-hour HepG2 Assay for Stress Kinase (AID 2282921); settings: HepG2 stress kinase (phospho-c-Jun) imaging, actives raise or lower the signal
How it was run: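 Stress kinase signal is phospho-c-Jun immunofluorescence (1:500 primary, Cy3 secondary) in fixed, permeabilized human HepG2 cells imaged at 20x. Exposure lasted 72 hr over ten concentrations from 0.39 to 200 uM, 0.5% DMSO, in duplicate. Bidirectional fit versus DMSO.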

[14] = APR_HepG2_StressKinase_24hr: Apredica 24-hour HepG2 Assay for Stress Kinase (AID 2282922); settings: HepG2 stress kinase (phospho-c-Jun) imaging, actives raise or lower the signal
How it was run: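 Read-out: phospho-c-Jun immunofluorescence (Cy3 secondary) quantified by high-content imaging at 20x, nuclei defined by Hoechst 33342. Human HepG2 liver cells dosed 24 hr, 0.39–200 uM, DMSO 0.5% v/v; gain or loss of signal fitted relative to DMSO.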

[15] = APR_HepG2_p53Act_72hr: Apredica 72-hour HepG2 Assay for p53 Activation (AID 2282923); settings: high-content imaging, actives raise or lower the signal;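 also: average cellular p53 protein immunofluorescence intensity in HepG2 cells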
How it was run: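 After 72 h with compound (ten points, 0.39 to 200 uM, final DMSO 0.5% v/v), fixed HepG2 cells were labelled with sheep anti-p53 and Hoechst 33342 and imaged; gain or loss versus DMSO scored.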

[16] = APR_HepG2_MitoMass_72hr: Apredica 72-hour HepG2 Assay for Mitochondrial Mass (AID 2282924); settings: high-content imaging, actives raise or lower the signal;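 also: MitoTracker Red CMXRos stain intensity per cell imaged as mitochondrial mass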
How it was run: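 Read-out: MitoTracker Red fluorescence intensity from automated imaging (20x, six fields per well) in human HepG2 liver cells. Dosing ran 72 hr, 0.39–200 uM, 0.5% DMSO; bidirectional curve fitting versus DMSO baseline.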

[17] = APR_HepG2_NuclearSize_72hr: Apredica 72-hour HepG2 Assay for Nuclear Size (AID 2282925); settings: high-content imaging, actives raise or lower the signal
How it was run: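 Read-out: nuclear diameter from Hoechst 33342 images (ArrayScan, 20x, six fields/well), via cell-cycle image analysis. HepG2 were dosed 0.39–200 uM for 72 hr in 0.5% DMSO. Bidirectional fit relative to DMSO.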

[18] = ATG_CRE_CIS: Attagene CIS-FACTORIAL HepG2 Assay for human cAMP Responsive Element (CRE) binding protein 3 (AID 2282926); settings: HepG2 CRE cis-reporter, Attagene multiplexed mRNA; actives raise or lower the signal
How it was run: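 Capillary electrophoresis of 6-FAM-labelled, HpaI-digested PCR products quantified reporter transcripts. These came from HepG2 transiently transfected with cis-element reporters and exposed to test chemicals for 24 hours, with DMSO defining baseline activity.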

[19] = APR_HepG2_P-H2AX_72hr: Apredica 72-hour HepG2 Assay for H2AX Phosphorylation (AID 2282916); settings: imaging, actives raise or lower the signal;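 also: phospho-histone H2A.x immunostain intensity per cell marking DNA damage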
How it was run: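 Phospho-histone H2A.x immunofluorescence, multiplexed with Hoechst and c-Jun, quantified by high-content imaging. Compounds applied to HepG2 for 72 h across ten concentrations (0.39–200 uM, 0.5% DMSO), in duplicate; DMSO baseline.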

[20] = APR_HepG2_MitoMass_24hr: Apredica 24-hour HepG2 Assay for Mitochondrial Mass (AID 2282912); settings: high-content imaging, actives raise or lower the signal
How it was run: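 Endpoint is MitoTracker Red CMXRos (250 nM, 30 min, pre-fixation) intensity from 20x high-content imaging, nuclei located by Hoechst. Human HepG2 cells received ten concentrations from 0.39 to 200 uM in 0.5% DMSO for 24 hr, duplicate wells. Bidirectional fit relative to DMSO.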

Measured: AC50

CC(C)(c1ccc(O)cc1)c1ccc(O)cc1
inactive: [1] | [2] | [3] | [4] | [5] | [6] | [7] | [9] | [10] | [11] | [12] | [13] | [14] | [15] | [16] | [17] | [18]
active: [2] 106 µM and 107 µM and 100 µM | [3] 103 µM | [5] 12.7 µM and 30.5 µM and 101 µM | [8] 109 µM [middle of 4 runs] | [9] 101 µM and 81.5 µM and 107 µM | [12] 170 µM and 110 µM | [13] 102 µM | [16] 122 µM | [18] 64.3 µM and 25.5 µM and 22.7 µM

C[C@]12CC[C@@H]3c4ccc(O)cc4C[C@@H](CCCCCCCCCS(=O)CCCC(F)(F)C(F)(F)F)[C@H]3[C@@H]1CC[C@@H]2O (some centres not stated)
inactive: [1] | [2] | [3] | [4] | [5] | [6] | [7] | [8] | [19] | [10] | [11] | [12] | [13] | [14] | [15] | [16] | [17] | [18]
active: [9] 22 µM

CC(C)(C)[C@@H](O)[C@@H](Cc1ccc(Cl)cc1)n1cncn1
inactive: [1] | [2] | [3] | [4] | [20] | [6] | [7] | [9] | [10] | [11] | [12] | [13] | [14] | [15] | [16] | [17]
active: [5] 15.8 µM | [8] 33.4 µM | [18] 13.5 µM

CC(=O)[C@H]1CC[C@H]2[C@@H]3CCC4=CC(=O)CC[C@]4(C)[C@H]3CC[C@]12C
inactive: [1] | [5] | [9] | [11] | [13] | [14] | [16] | [17] | [18]
active: [2] 101 µM | [3] 104 µM | [4] 100 µM | [20] 106 µM | [6] 94.1 µM | [7] 165 µM | [19] 94.1 µM | [10] 81.6 µM | [12] 116 µM | [15] 97.2 µM

COc1nc(C)nc(NC(=O)NS(=O)(=O)c2ccccc2OCCCl)n1
inactive: [1] | [2] | [3] | [4] | [5] | [20] | [6] | [7] | [8] | [19] | [9] | [10] | [11] | [12] | [13] | [14] | [15] | [16] | [17] | [18]

C#CCOC(=O)[C@@H](C)Oc1ccc(Oc2ncc(Cl)cc2F)cc1
inactive: [1] | [2] | [3] | [4] | [5] | [20] | [6] | [7] | [19] | [9] | [10] | [11] | [12] | [13] | [14] | [15] | [16] | [17] | [18]
